The record followed here is PubChem BioAssay (EPA / NIEHS).

Structures are written as SMILES. Values joined by “and” are separate entries in the source; they are usually repeats but may differ in a detail not shown here. Equal entries are not always repeated. Inconclusive results are not listed. Some structures have more than one record in an assay (separate samples or runs), and their calls can disagree. Active and inactive are the calls of the source. The calls were made as follows, unless noted: active = hit-call score of the fitted dose curve at least 0.9, where 1 is the maximum; inactive = score below 0.9.

The target in assay [1] is human Retinoid X Receptor beta (RXRb), RXRB (gene 6257) (UniProt P28702). Briefly: ATG_RXRb_TRANS: Attagene TRANS-FACTORIAL HepG2 Assay for human Retinoid X Receptor beta (RXRb) (AID 2283013; active = hit-call score of the fitted dose curve at least 0.9, where 1 is the maximum). A digest of the protocol:
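Chimeric receptor-Gal4 activity was assessed in transiently transfected human HepG2 cells after 24 h exposure. Transcripts from GAL4-UAS reporters were quantified by fluorescent RT-PCR and capillary electrophoresis, with DMSO as negative control and baseline.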

In assay [2] the target is human Thyroid Receptor alpha (THRa1), THRA (gene 7067) (UniProt P10827). Briefly: ATG_THRa1_TRANS: Attagene TRANS-FACTORIAL HepG2 Assay for human Thyroid Receptor alpha (THRa1) (AID 2283014; active = hit-call score of the fitted dose curve at least 0.9, where 1 is the maximum). The method, boiled down:
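Transcripts from GAL4-UAS-driven reporters, measured after 24 h compound exposure by RT-PCR plus capillary electrophoresis of 6-FAM-labeled fragments, were fitted for gain of signal relative to DMSO. Cells: transiently transfected HepG2 expressing NR-Gal4 chimeras.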

Read-out in assay [3]: E-selectin (Homo sapiens) (UniProt P16581)
Briefly: BSK_3C_Eselectin: BioMAP Diversity Plus: 3C Assay for Eselectin Biomarker Activity (AID 2283015). The following applies: primary human endothelial cells (HUVEC); actives raise or lower the signal. A digest of the protocol:
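E-selectin ELISA readout, fitted bidirectionally relative to DMSO, taken 24 h post-dosing in HUVEC cultures of the 3C system. Overt cytotoxicity tracked with sulforhodamine B staining of parallel wells.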

Read-out in assay [4]: Interleukin-1 alpha (IL1a), IL1A (gene 3552)
Briefly: BSK_BE3C_IL1a: BioMAP Diversity Plus: BE3C Assay for Interleukin-1 alpha (IL1a) Biomarker Activity (AID 2283016). The following applies: primary human bronchial epithelial cells; actives raise or lower the signal. A digest of the protocol:
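Signal from IL-1a ELISA, taken 24 h after chemical dosing of human bronchial epithelial cells, is compared with DMSO as baseline using bidirectional curve fitting.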

Read-out in assay [5]: Monocyte Chemoattractant Protein-1 (MCP1), CCL2 (gene 6347)
Briefly: BSK_3C_MCP1: BioMAP Diversity Plus: 3C Assay for Monocyte Chemoattractant Protein-1 (MCP1) Biomarker Activity (AID 2283017). The following applies: primary human endothelial cells (HUVEC); actives raise or lower the signal. A digest of the protocol: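 MCP-1 was measured by ELISA 24 h after dosing in primary HUVEC 3C cultures and fitted in both directions relative to DMSO; cytotoxicity was checked by SRB total-protein staining in parallel wells.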

Read-out in assay [6]: Monocyte Chemoattractant Protein-1 (MCP1), CCL2 (gene 6347)
The experiment in a line: BSK_4H_MCP1: BioMAP Diversity Plus: 4H Assay for Monocyte Chemoattractant Protein-1 (MCP1) Biomarker Activity (AID 2283018). The following applies: primary human endothelial cells (HUVEC); actives raise or lower the signal. The method, boiled down: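 Endothelial cells from umbilical vein were treated with test chemical, then after 24 h MCP-1 levels were quantified by ELISA; endpoint values came from bidirectional fitting with DMSO as baseline of activity.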

Read-out in assay [7]: Human Leukocyte Antigen - DR isotype (HLADR), HLA-DRA (gene 3122)
Briefly: BSK_3C_HLADR: BioMAP Diversity Plus: 3C Assay for Human Leukocyte Antigen - DR isotype (HLADR) Biomarker Activity (AID 2283019).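 As to outcome: ELISA of cell-surface HLA-DR on HUVEC 24 h after dosing.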 As to conditions: primary human endothelial cells (HUVEC); actives raise or lower the signal. A digest of the protocol:
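Bidirectional fitting against DMSO was applied to the HLA-DR ELISA signal from human umbilical vein endothelial cells, 24 h post-dose. Cytotoxicity came from parallel SRB total-protein staining; 3C proliferation was counted by SRB at 48 h.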

Read-out in assay [8]: Interleukin-8 (IL8), CXCL8 (gene 3576)
Briefly: BSK_3C_IL8: BioMAP Diversity Plus: 3C Assay for Interleukin-8 (IL8) Biomarker Activity (AID 2283020). The following applies: primary human endothelial cells (HUVEC); actives raise or lower the signal. A digest of the protocol: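 Endothelial primary cells of human umbilical vein origin are dosed with chemical; after 24 h the IL-8 biomarker is measured by ELISA, and concentration–response is fitted in both directions versus DMSO.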

Read-out in assay [9]: Monokine induced gamma interferon (MIG), CXCL9 (gene 4283)
The experiment in a line: BSK_3C_MIG: BioMAP Diversity Plus: 3C Assay for Monokine induced gamma interferon (MIG) Biomarker Activity (AID 2283021). As to conditions: primary human endothelial cells (HUVEC); actives raise or lower the signal. A digest of the protocol:
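Endothelial primary cells (human umbilical vein) are dosed with test chemical in the 3C system. MIG levels are measured by ELISA at 24 h and fitted in both directions relative to DMSO.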

The target of assay [10] is human Vitamin D Receptor (VDR), VDR (gene 7421) (UniProt P11473). The experiment in a line: ATG_VDR_TRANS: Attagene TRANS-FACTORIAL HepG2 Assay for human Vitamin D Receptor (VDR) (AID 2283022; active = hit-call score of the fitted dose curve at least 0.9, where 1 is the maximum). The method, boiled down: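 Transactivation by an exogenous VDR-Gal4 chimera in transiently transfected HepG2 cells was measured as reporter transcript level 24 hours after chemical treatment. RT-PCR products were analysed by capillary electrophoresis and fitted in the positive direction relative to DMSO.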
human Vitamin D Receptor (VDR), VDR (gene 7421), sequence (P11473 whole entry, looked up, the tested form may be a part): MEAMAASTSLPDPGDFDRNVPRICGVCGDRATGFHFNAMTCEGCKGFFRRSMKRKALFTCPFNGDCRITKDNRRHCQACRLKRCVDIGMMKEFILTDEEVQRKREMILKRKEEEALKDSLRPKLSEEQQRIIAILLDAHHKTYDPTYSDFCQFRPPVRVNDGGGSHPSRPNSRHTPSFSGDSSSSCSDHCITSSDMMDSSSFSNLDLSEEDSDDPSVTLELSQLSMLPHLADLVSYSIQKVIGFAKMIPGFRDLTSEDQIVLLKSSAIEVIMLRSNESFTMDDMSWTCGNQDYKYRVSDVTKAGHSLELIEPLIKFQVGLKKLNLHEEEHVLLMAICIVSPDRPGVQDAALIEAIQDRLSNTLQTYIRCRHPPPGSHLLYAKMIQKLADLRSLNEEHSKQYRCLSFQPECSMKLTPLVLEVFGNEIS

The nature of assay [11]: BSK_3C_SRB: Viability Assessment in the BioMAP Diversity Plus: 3C Assay (AID 2283023).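 Also: fitted both ways against DMSO so a hit may be signal rise or drop.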 As to conditions: primary human endothelial cells (HUVEC). A digest of the protocol:
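Cytotoxicity readout in parallel HUVEC 3C cultures: after 24 h compound exposure, cells fixed with 10% TCA, stained with 0.1% SRB and read at 560 nm. Gain or loss relative to DMSO fitted.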

Read-out in assay [12]: Matrix Metallopeptidase 1 (MMP1), MMP1 (gene 4312)
The experiment in a line: BSK_BE3C_MMP1: BioMAP Diversity Plus: BE3C Assay for Matrix Metallopeptidase 1 (MMP1) Biomarker Activity (AID 2283024). As to conditions: primary human bronchial epithelial cells; actives raise or lower the signal. The method, boiled down: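 MMP1 signal, measured by ELISA after a 24 h chemical exposure of human primary bronchial epithelial cells, is analysed with bidirectional fitting using DMSO as negative control.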

Assay [13] can be described thus: BSK_3C_Vis: BioMAP Diversity Plus: 3C Assay for Morphology Visualization (AID 2283025).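 Also: fitted both ways so gain or loss versus DMSO counts.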 As to conditions: primary human endothelial cells (HUVEC). The method, boiled down: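 Morphology read by light microscopy serves as a background control for the multiplexed 3C assay in human umbilical vein endothelial cells, taken 24 h after dosing, with DMSO as the negative control and bidirectional curve fitting.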

Read-out in assay [14]: Pselectin, SELP (gene 6403)
The experiment in a line: BSK_4H_Pselectin: BioMAP Diversity Plus: 4H Assay for Pselectin Biomarker Activity (AID 2283026). As to conditions: primary human endothelial cells (HUVEC); actives raise or lower the signal. The method, boiled down: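 Endothelial primary cells (human umbilical vein) are dosed, incubated 24 h, and assayed for surface P-selectin by ELISA; responses in either direction are fitted relative to the DMSO negative control.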

A short description of assay [15]: BSK_4H_SRB: Viability Assessment in the BioMAP Diversity Plus: 4H Assay (AID 2283027).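 Also: cells exposed to compound for 24 h before staining.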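 As to AC50: curves fitted both ways versus DMSO so AC50 may be loss or gain.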 As to conditions: primary human endothelial cells (HUVEC). A digest of the protocol:
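HUVEC, 24 h post-dose; 10% TCA fix, 0.1% SRB stain, A560 nm. Total protein = overt cytotoxicity, parallel to biomarker read. Bidirectional fit vs DMSO baseline.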

Assay [16] in a line: BSK_BE3C_SRB: Viability Assessment in the BioMAP Diversity Plus: BE3C Assay (AID 2283028). The following applies: primary human bronchial epithelial cells. A digest of the protocol: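 Cytotoxicity read-out: SRB (0.1%) staining of TCA-fixed (10%) human lung bronchial epithelial cells, absorbance 560 nm, 24 h post-dosing. Curves fitted both directions relative to DMSO.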
Read-out in assay [17]: Thrombomodulin, THBD (gene 7056)
The experiment in a line: BSK_3C_Thrombomodulin: BioMAP Diversity Plus: 3C Assay for Thrombomodulin Biomarker Activity (AID 2283029). As to conditions: primary human endothelial cells (HUVEC); actives raise or lower the signal. The method, boiled down:
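Endothelial cells from umbilical vein are dosed with test chemical and incubated 24 h. Thrombomodulin is then quantified by ELISA, with DMSO serving as negative control and activity baseline.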

For assay [18], the target named is Retinoic acid receptor RXR-alpha (Homo sapiens) (UniProt P19793). Briefly: ATG_RXRa_TRANS: Attagene TRANS-FACTORIAL HepG2 Assay for human Retinoid X Receptor alpha (RXRa) (AID 2283012; active = hit-call score of the fitted dose curve at least 0.9, where 1 is the maximum). A digest of the protocol: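 Measures exogenous chimeric NR-GAL4 activity in transfected HepG2 liver cells after 24 h of dosing. Induced reporter mRNA was detected by RT-PCR with capillary electrophoresis, and gain of signal was analysed against DMSO.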
Retinoic acid receptor RXR-alpha (Homo sapiens), sequence (P19793 whole entry, looked up, the tested form may be a part): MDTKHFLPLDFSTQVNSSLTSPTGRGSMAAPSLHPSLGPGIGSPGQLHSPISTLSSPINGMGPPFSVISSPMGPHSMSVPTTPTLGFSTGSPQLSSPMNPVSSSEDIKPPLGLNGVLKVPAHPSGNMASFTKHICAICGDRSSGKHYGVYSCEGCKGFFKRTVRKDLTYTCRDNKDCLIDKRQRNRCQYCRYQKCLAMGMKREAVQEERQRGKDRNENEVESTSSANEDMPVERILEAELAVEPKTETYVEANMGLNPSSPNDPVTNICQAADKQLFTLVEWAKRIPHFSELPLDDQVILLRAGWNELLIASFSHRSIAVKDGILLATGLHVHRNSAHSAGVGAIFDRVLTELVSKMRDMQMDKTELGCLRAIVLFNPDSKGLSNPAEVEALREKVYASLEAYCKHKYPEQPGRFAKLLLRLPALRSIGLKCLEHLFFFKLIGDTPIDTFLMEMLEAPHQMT

human Retinoid X Receptor beta (RXRb), RXRB (gene 6257), sequence (P28702 whole entry, looked up, the tested form may be a part): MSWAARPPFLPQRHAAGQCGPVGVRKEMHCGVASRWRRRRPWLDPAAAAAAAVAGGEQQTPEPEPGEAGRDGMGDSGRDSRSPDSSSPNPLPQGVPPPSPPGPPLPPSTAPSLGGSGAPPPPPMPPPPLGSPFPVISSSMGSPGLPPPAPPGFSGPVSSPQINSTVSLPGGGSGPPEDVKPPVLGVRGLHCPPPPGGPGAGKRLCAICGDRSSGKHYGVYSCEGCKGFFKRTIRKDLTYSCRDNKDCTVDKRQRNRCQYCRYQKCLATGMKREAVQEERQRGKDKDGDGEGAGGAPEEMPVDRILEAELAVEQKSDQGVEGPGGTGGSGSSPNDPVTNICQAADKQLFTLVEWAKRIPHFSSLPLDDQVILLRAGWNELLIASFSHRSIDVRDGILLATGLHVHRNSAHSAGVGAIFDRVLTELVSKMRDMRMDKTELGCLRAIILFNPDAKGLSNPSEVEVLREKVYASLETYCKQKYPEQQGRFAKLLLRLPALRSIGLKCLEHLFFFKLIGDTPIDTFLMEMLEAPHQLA
human Thyroid Receptor alpha (THRa1), THRA (gene 7067), sequence (P10827 whole entry, looked up, the tested form may be a part): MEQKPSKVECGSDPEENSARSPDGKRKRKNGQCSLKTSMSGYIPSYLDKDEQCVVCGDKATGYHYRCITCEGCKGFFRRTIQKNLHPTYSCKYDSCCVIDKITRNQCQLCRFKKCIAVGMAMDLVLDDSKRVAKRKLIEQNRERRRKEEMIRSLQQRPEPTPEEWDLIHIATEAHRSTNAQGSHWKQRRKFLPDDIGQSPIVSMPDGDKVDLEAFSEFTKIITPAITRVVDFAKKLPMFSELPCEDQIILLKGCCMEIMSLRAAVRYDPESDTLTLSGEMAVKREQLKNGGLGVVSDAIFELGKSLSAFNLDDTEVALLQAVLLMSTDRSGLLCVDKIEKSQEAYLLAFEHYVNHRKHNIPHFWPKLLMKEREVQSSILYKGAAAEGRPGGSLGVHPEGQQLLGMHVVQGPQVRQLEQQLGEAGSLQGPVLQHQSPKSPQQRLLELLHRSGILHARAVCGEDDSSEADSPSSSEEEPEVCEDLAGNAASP
E-selectin (Homo sapiens), sequence (P16581 whole entry, looked up): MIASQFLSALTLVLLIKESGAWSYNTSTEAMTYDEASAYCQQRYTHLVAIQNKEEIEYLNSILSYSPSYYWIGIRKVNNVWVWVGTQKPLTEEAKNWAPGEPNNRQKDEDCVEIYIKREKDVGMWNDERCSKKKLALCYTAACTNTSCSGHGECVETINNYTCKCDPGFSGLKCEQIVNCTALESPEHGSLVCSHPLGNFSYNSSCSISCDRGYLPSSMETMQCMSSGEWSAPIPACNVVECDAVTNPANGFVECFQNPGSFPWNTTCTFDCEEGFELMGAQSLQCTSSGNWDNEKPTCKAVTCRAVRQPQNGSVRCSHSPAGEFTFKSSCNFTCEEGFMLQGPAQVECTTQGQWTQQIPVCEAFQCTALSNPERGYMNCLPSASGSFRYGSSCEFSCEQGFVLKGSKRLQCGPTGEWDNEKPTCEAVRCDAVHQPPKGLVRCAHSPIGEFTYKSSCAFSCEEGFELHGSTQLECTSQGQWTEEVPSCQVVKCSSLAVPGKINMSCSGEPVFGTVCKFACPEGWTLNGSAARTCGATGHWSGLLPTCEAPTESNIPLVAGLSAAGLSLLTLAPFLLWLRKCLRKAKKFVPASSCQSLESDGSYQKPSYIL

As for `CC/C=C\CCOC(=O)c1ccccc1O`, the compound was classed as inactive in assay [1], in [2], in [4], in [9], in assay [10] and in assay [12]. Besides, the result in assay [16] and in assay [17] was inactive. Moreover, the AC50 in assay [3] is 32.9 µM (active); in assay [5], 29.7 µM (active); in [6], 10.9 µM (active); in assay [7], 33.1 µM (active); in assay [8] it was 34.7 µM (active); in assay [11], 29.9 µM (active). In addition, the figures for the AC50 in assay [13], in assay [14] and in assay [15] were 37.1 µM (active), 12.4 µM (active) and 14.2 µM (active), respectively.
Regarding `Oc1c(Cl)cc(Cl)c(Cl)c1Cl`, the outcome in assay [18], in [2], in [9], in assay [16] and in assay [17] was inactive. Also, the AC50 in assay [4] was 29.2 µM (active); in assay [5], 30.7 µM (active); in assay [6] it was 27.9 µM (active); in [7] it was 25 µM (active); in assay [8] it was 20 µM (active); in assay [11], 20 µM (active). For the same compound, the AC50 in [12] was 4.31 µM (active); in assay [13] it was 16.6 µM (active); in assay [14], 31.5 µM (active); in [15], 24.5 µM (active).
On to `CCCCNS(=O)(=O)c1ccc(C)cc1`, for which the call in assay [18] and in [2] was inactive.
For `CCc1occc(=O)c1O`, the compound was classed as inactive in assay [18] and in [2].
In the case of `CCCCC/C=C\C/C=C\CCCCCCCC(=O)O`, the outcome in assay [18] and in assay [10] was inactive.
Regarding `Oc1ccccc1Cc1ccccc1O`, the outcome in assay [1], in [2], in assay [4], in assay [5], in assay [7] and in assay [8] was inactive. Further, the outcome in [9], in assay [10], in assay [11], in [12], in [14] and in assay [15] was inactive. In addition, the outcome in assay [16] and in assay [17] was inactive. In addition, the AC50 in assay [5] is 1.72 µM (active); in assay [6] it was 4.2 µM (active) and 10.9 µM (active); in assay [17], 11.7 µM (active).
As to `N#Cc1ccc(C(c2ccc(C#N)cc2)n2cncn2)cc1`, the call in [18], in [1] and in [10] was inactive.
On to `c1ccc2sc(SSN3CCOCC3)nc2c1`, for which the compound was classed as inactive in [1], in [2], in assay [4], in [8], in [9] and in assay [10]. Further, the outcome in assay [12] and in [16] was inactive. The half-maximal activity concentration (AC50) was 14.2 µM (active) in assay [5]; 4.41 µM (active) in assay [6]; 5.37 µM (active) in assay [7]; 6.19 µM (active) in assay [11]; 8.8 µM (active) in assay [13]; 4.4 µM (active) in assay [14]. Besides, the AC50 in assay [15] was 5.2 µM (active).
As to `C1CCSC1`, the compound was called inactive in assay [1] and in assay [2].
As for `O=C(Oc1ccccc1)c1ccccc1O`, the call in assay [1] and in assay [2] was inactive.
`C=CCOC(=O)c1ccc(C(=O)OCC=C)c(C(=O)OCC=C)c1`: the result in assay [1], in assay [2] and in assay [10] was inactive.

As usually defined, the AC50 is the midpoint of the concentration-response curve, whichever way the signal moves.
